# Source: PubChem
# TrxR1 inh: inhibitors of rat thioredoxin reductase 1; recombinant rTrxR1, NADPH fluorescence consumption, selenite substrate; AID 588453; 390,000 compounds, 1% hits; Potency, µM (series often up to 114 µM), usual class: inhibitors; O89049; note: nearly all actives have a fitted effect of over 65% in size
# Target sequence (O89049 whole entry, looked up): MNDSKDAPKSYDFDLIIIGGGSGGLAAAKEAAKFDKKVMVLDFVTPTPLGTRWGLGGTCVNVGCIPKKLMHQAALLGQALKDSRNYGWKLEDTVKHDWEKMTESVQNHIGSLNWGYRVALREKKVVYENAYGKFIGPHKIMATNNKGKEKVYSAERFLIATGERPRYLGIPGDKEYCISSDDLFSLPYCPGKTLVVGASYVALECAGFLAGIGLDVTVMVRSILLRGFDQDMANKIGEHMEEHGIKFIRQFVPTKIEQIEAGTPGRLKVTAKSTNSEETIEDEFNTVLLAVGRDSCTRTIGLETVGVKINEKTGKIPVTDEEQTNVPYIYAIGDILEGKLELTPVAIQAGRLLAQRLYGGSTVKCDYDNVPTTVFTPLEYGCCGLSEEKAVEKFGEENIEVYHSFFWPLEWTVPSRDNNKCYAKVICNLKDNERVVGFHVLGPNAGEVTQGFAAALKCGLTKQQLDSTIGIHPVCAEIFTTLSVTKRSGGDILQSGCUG
#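 Rat TrxR1 (90 nM in the dispensed reagent) was pre-reduced with 400 uM NADPH for 5 min at room temperature, then incubated with compound for 15 min. After 400 uM selenite was added, NADPH fluorescence (Ex 340/Em 450 nm) was followed for 8 min.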
# Pin1 inhibitor: blocks the human prolyl isomerase Pin1. Q13526. Pin1 FP peptide displacement, HiFluor488, 10 min. Potency, µM (top dose mostly 115 µM), hits mostly inhibitors. 390,000 compounds, 0.009% hits. AID 504891; active = well fitted inhibition curve with a large enough effect in the polarisation, with a control signal flat, not every such curve was filed as active; inconclusive = small, poorly fitted or top-dose-only effect, or effect the other way, or a change in a side signal; inactive = no such curve, though single readings can be large or run the other way; the % refers to the polarisation
# Target sequence (Q13526 whole entry, looked up): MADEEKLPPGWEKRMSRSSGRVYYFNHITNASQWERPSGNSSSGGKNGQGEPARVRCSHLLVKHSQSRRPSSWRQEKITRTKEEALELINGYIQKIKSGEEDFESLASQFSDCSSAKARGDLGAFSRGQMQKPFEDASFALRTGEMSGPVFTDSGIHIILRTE
# N370S GC mod: inhibits or activates N370S mutant glucocerebrosidase; AID 2101; P04062; N370S GC spleen homogenate, 4MU-glucoside fluorescence; Potency, µM (series often up to 59.4 µM), actives largely listed as inhibitors; 330,000 compounds, 0.092% hits
# AT treatment: candidate therapy for ataxia-telangiectasia. Potency, µM (series often up to 57.5 µM), usual class: activators. 320,000 compounds, 0.19% hits. F2112 A-T fibroblasts, KAP-1 phosphorylation AlphaLISA; neocarzinostatin DNA damage 30 min before lysis; note: nearly all actives have a fitted effect of over 45% in size
#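 ATM-like activity read as KAP-1 phosphorylation via AlphaLISA donor/acceptor antibody pairs after lysis and 6 hr at 25C. Cells were ATM-null patient fibroblasts (F2112, hTERT), dosed 60 min, then exposed to the DSB inducer NCS for 30 min.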
# pAkt inh: blocks phosphorylation of Akt; Neuro2A IGF-stimulated pAkt S473 HTRF, 20 min; stronger effect = lower value; activity change, % for hits at 50 µM; 360,000 compounds, 0.32% hits; AID 651550; in the data active = activity change below about -80%; inconclusive = mostly about -51% to -80%
#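 Neuro2A cells (4,500/well, DMEM with 0.5% FBS) were treated with compound at a single 50 µM final concentration, stimulated with 6 nM IGF for 20 min at 37 °C, and lysed. Phospho-Akt Ser473 was read by HTRF as 665/615 ratio ×10^4.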
# TrxR1 substrate: is turned over as a substrate by rat TrxR1; 390,000 compounds, 0.01% hits; purified TrxR1 substrate turnover, NADPH consumption readout; Potency, µM (series often up to 114 µM); O89049; note: nearly all actives have a fitted effect of over 50% in size
#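 Rat TrxR1, dispensed at 90 nM, was prereduced with 400 uM NADPH (final) for 5 min at ~22 deg C, then incubated with compound 15 min before 400 uM selenite. A first-read NADPH fluorescence drop versus no-compound background flagged substrates.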
# A number is an active result; i = inactive; ? = inconclusive; nt = not tested or not shown; [ ] = dose if it differs, or a comment. Only some compounds are listed: those with a hit (about 1.4% of all), similar ones and a draw of the others. Unless noted, calls come from the whole dose curve; as a rule, active = well fitted curve in the direction sought with a large enough effect; inconclusive = small, poorly fitted or top-dose-only effect, or another doubt; inactive = no such curve, though single readings can be large; an effect the other way counts as inactive or inconclusive.
SMILES,TrxR1 inh,Pin1 inhibitor,N370S GC mod,AT treatment,pAkt inh,TrxR1 substrate
O=C(CCN1C(=O)c2ccccc2Sc2ncccc21)Nc1ccc(F)cc1,7.1µM,i,nt,nt,nt,i
Nc1c(C(=O)Nc2ccccc2)sc2nc(-c3ccco3)ccc12,3.98µM,?,i,i,i,i
COc1ccc(-n2nnnc2SCC(=O)NC2CCCC2)cc1OC,i,i,i,i,i,i
O=C(Nc1ccc2nc(-c3ccco3)[nH]c2c1)c1ccco1,?,i,i,nt,i,i
COc1cc(CNCCc2c[nH]c3ccccc23)ccc1OCc1ccc(F)cc1,i,i,15.8µM,i,i,i
O=C(CCl)N1CCN(C(=O)C2COc3ccccc3O2)CC1 (stereo not given),28µM,i,nt,i,i,i
COC(=O)CC(=O)CSc1nc2cc(C(=O)NCC(C)C)ccc2c(=O)n1CCc1ccccc1,i,?,nt,nt,nt,i
O=C(COC(=O)c1cc(Cl)ccc1[N+](=O)[O-])NC1CC1,i,i,nt,i,i,i
COc1ccc(CNC(=O)c2cc(-c3cccs3)nc3ccccc23)c(OC)c1,i,i,nt,nt,nt,i
O=C(NCCc1nc2ccccc2n1CCO)C1CCCCC1,nt,i,nt,nt,nt,nt
Cc1c(CC(=O)NCc2ccc(F)cc2)c(=O)oc2cc(O)c(Cl)cc12,79µM,i,nt,nt,nt,i
CC(=O)c1cccc(NC(=S)NC(=O)c2ccccc2)c1,35µM,i,i,i,i,i
Cn1c(CSc2ncccn2)nnc1SCC(=O)N1CCCc2ccccc21,i,i,i,i,i,i
COc1cc2c(cc1OC)C(CCc1ccccc1)=NCC2,89µM,i,i,i,i,i
CCOC(=O)c1c(SCCN2CCCCC2)n(-c2ccccc2)c(=S)n(-c2ccccc2)c1=O,18µM,i,nt,nt,i,i
CCCCCCCCNS(=O)(=O)CCNCCCC,i,i,nt,nt,i,i
Cc1ccc(-c2cc(C(=O)O)c3cc(Br)ccc3n2)o1,?,i,i,i,i,i
CN(C)CC1CC/C(=C\c2ccc(O)cc2)C1=O (stereo not given),0.708µM,i,nt,nt,i,i
CCOC(=O)CSC1=NC(=O)/C(=C\c2ccc(OC(C)=O)cc2)S1,8.9µM,i,i,i,i,i
Cc1cccc(CN2Cc3cccc4c3[C@H](C=CC4)CC2=O)c1,i,nt,nt,nt,nt,i
O=C(COc1c(F)c(F)cc(F)c1F)NC(=O)NC1CCCC1,i,i,i,i,i,i
CC(=O)c1ccc(N=Cc2c(O)n(-c3cc(Cl)ccc3N3CCOCC3)c(=O)c3ccccc23)cc1,i,i,i,i,-120%,i
Cc1ccc(-c2ccnc(N3CCC(C(N)=O)CC3)n2)cc1,nt,i,nt,nt,nt,nt
O=C(NC1CCCC1)c1cnn2c1NC(=C1CC1)C=C2C(F)F,i,nt,nt,nt,nt,i
CCn1cnc2c(Nc3cc(F)cc(F)c3)nc(C(=O)COc3c(F)c(F)cc(F)c3F)nc21,nt,i,nt,nt,nt,nt
SMILES,TrxR1 inh,Pin1 inhibitor,N370S GC mod,AT treatment,pAkt inh,TrxR1 substrate
O=C(NC(=C(Cl)Cl)S(=O)(=O)c1ccc(Cl)cc1)c1ccccc1,45µM,i,i,i,i,i
CCN(CC)S(=O)(=O)c1ccc(Cl)c(C(=O)Nc2nncs2)c1,i,i,i,i,-102.7%,i
Cc1ccc(N/N=C(\Cc2nc3ccccc3[nH]2)c2ccccc2)cc1,79µM,i,i,i,i,i
c1cc(N2CCCC2)ccc1C(c1nnnn1C1CCCCC1)N1CCOCC1 (stereo not given),7.1µM,i,i,i,nt,i
CN(C)c1ccc(CCc2ccnc3ccccc23)cc1,i,nt,nt,nt,nt,i
Cc1ccnc(NC(=O)CN(C)S(=O)(=O)c2cccc3nsnc23)c1,i,i,i,i,i,i
O=C(CCN1Cc2ccccc2C1)c1ccc2c(c1)OCCO2,0.32µM,i,i,i,i,i
Cc1cc2c(s1)c1cnn(Cc3ccc(Cl)c(Cl)c3)c(=O)c1n2C,nt,i,nt,nt,nt,nt
CCCCCCCCNS(=O)(=O)CCNC1CC1,45µM,i,nt,nt,i,i
Cc1c(CC(=O)N2CCN(C(=O)C3COc4ccccc4O3)CC2)c(=O)oc2cc(O)c(Cl)cc12 (stereo not given),32µM,i,?,i,i,i
COc1ccc(OC)c([N+](=O)[O-])c1C(N)=O,i,?,i,i,i,i
O=C(O)c1cc(N2C(=O)CCC2=O)ccc1NCc1cccnc1,i,i,i,i,i,i
COc1ccc(C(C)=O)cc1COC(=O)CNC(=O)c1ccccc1F,16µM,i,i,i,i,i
O=C(O)c1ccc(Nc2cc(Cl)c3nonc3c2[N+](=O)[O-])cc1,0.63µM,i,i,i,i,i
COc1ccc(-c2cnc(N3CCC(C(N)=O)CC3)s2)cc1OC,nt,i,nt,nt,nt,nt
COc1ccc(N2C(=O)CC(Sc3n[nH]c(-c4ccccc4)n3)C2=O)cc1 (stereo not given),2µM,i,i,i,i,i
N#Cc1c([N+](=O)[O-])cc([N+](=O)[O-])cc1S(=O)(=O)Cc1ccccc1,0.71µM,i,nt,i,i,?
CCC(=O)c1ccc2c(c1)OCCO2,i,i,i,10µM,i,i
S=C(Nc1ccc(N2CCOCC2)cc1)Nc1ccc2nc(-c3ccco3)c(-c3ccco3)nc2c1,2.5µM,?,i,i,i,i
Cc1ccc(S(=O)(=O)c2nc(-c3ccccc3Cl)oc2N(C)C)cc1,?,?,i,i,i,i
CCCC1C2C(=O)N(c3ccccc3OC)C(=O)C2ON1c1ccccc1 (stereo not given),?,i,i,i,-109.8%,i
